Source: PubChem BioAssay (NCATS)
Unmarked numbers belong to inactive results. Results filed as inconclusive are left out. Activity calls are given as the source filed them. Unless noted, calls follow the shape of the dose curve; as a rule, active = well fitted curve in the direction sought with a large enough effect; inconclusive = small, poorly fitted or top-dose-only effect, or another doubt; inactive = no such curve, though single readings can be large; an effect the other way counts as inactive or inconclusive.

Experiments:
[1] = target: Lysosomal acid glucosylceramidase (Homo sapiens) (UniProt P04062); assay: Glucocerebrosidase-p2 (AID 348; in the data active = potency below about 10 µM; also: potency is read from the fitted curve at half-maximal effect); details: purified GBA, blue fluorogenic substrate, 40 min
In short: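 Compounds titrated from 0.6 nM upwards against 0.2 nM enzyme in pH 5.9 citric acid/KH2PO4, taurocholate, tween-20; blue fluorogenic substrate 80 uM, 40 min room temperature, stopped and read Ex 365/Em 440 for AC50.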

[2] = target: Cytochrome P450 1A2 (Homo sapiens) (UniProt P05177); assay: p450-cyp1a2 (AID 410; calls by dose curve; also: potency is read from the fitted curve at half-maximal effect;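 as to activity change, negative = inhibition: -100% = full effect of reference inhibitor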); details: recombinant CYP1A2, luciferin-ME demethylation, luminescence; series mostly up to 57 µM
In short: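 Inhibition was calculated relative to 57 uM furafylline (full inhibition). The reaction used human CYP1A2 at 20nM with Luciferin-ME at its Km, 100uM, driven by an NADPH-regenerating system for 60 min at room temperature.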

[3] = Stat Signaling Pathway (AID 446; active = well fitted curve in either direction with a large enough effect, not every such curve was filed as active;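 also: ME-180 cervical cancer cells given 40 pM IL-6 alongside compound; SIE-controlled beta-lactamase reporter measured as 460/530 nm FRET emission ratio; % is scaled to controls: 0 for no effect and ±100 for the full control effect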); details: ME-180 SIE beta-lactamase reporter, IL-6 stimulated, 5 h; at 7.69 µM (top of the series) unless noted
In short: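 ME-180 cells carrying a SIE-driven beta-lactamase reporter are stimulated with 40 pM IL-6 for 5 h at 37C in the presence of compound. The 460/530 nm FRET substrate ratio is read after 2.5 h at RT. Data are normalised to 300 pM IL-6 and to 125 nM JAK inhibitor controls.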

[4] = target: Glucocorticoid receptor (Homo sapiens) (UniProt P04150); assay: GR-GFP Redistribution (AID 450;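 active = compounds whose dose series gives a full or clear partial fitted curve of increased nuclear translocation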; also: potency is read from the fitted curve at half-maximal effect); details: U2OS GR-GFP nuclear translocation, laser cytometry, 2 h
[5] = target: Glucocorticoid receptor (Homo sapiens) (UniProt P04150); assay: GR-EFC Redistribution (AID 451; calls by dose curve; also: potency is read from the fitted curve at half-maximal effect); details: CHO-K1 GR-EFC translocation, beta-gal luminescence, 2 h
In short: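 CHO-K1 cells expressing nuclear EA and GR-ED fragments of b-gal; compounds titrated up to 46 uM final, 2 h at 37 C. GR nuclear translocation read as complemented b-gal luminescence after 1 h RT detection.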

[6] = target: Mitogen-activated protein kinase 10 (Mus musculus) (UniProt Q61831); assay: JNK3 AlphaScreen Assay (AID 530; active = well fitted curve in either direction with a large enough effect, not every such curve was filed as active;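 also: kinase came from lysate of stimulated human HepG2 cells; signal reports phosphorylation of biotinylated GST-cJun 1-79 at Ser73 with 10 µM ATP; % is scaled to controls: 0 for no effect and ±100 for the full control effect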); details: JNK3 lysate, c-Jun phosphorylation; series mostly up to 57.1 µM
In short: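 qHTS format: compounds tested as titrations against IL-1beta/TNF-alpha-activated HepG2 lysate JNK3 with biotin-GST-cJun substrate and 10 uM ATP at room temperature. Loss of anti-phospho-cJun AlphaScreen signal indicates inhibition.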

[7] = target: 3',5'-cyclic-AMP phosphodiesterase 4B (Homo sapiens) (UniProt Q07343); assay: qHTS Assay for Inhibitors of PDE-IV (AID 607; active = well fitted activation curve with a large enough effect in the main read-out, with a control signal flat, not every such curve was filed as active; also: % of control where 0% means no effect); details: HEK293 ACTOne CNG channel cells, membrane potential fluorescence; series mostly up to 22.9 µM
In short: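 HEK293 ACTOne cells with CNG channel (1000/well), endogenous PDE4; membrane potential dye, compounds up to 22.9 uM final. Fluorescence Ex 535/Em 590; RO 20-1724 (100 uM final) as reference.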

[8] = qHTS Assay for Identification of Small Molecule Agonists for Hypoxia Response Element Signaling Pathway (AID 914; active = well fitted activation curve with a large enough effect in the signal ratio, with a control signal flat, not every such curve was filed as active; the % refers to the signal ratio; also: potency is read from the fitted curve at half-maximal effect); details: ME-180 HRE-bla reporter, beta-lactamase ratio, CoCl2, 17 h; activation: stronger effect = higher value
In short: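 ME-180 cells carrying an HRE-driven beta-lactamase reporter were treated with compounds in a titration series plus an EC50 level of CoCl2 for 17 h at 37 degrees Celsius; CCF4 readout as the 460nm/530nm ratio gave AC50 values.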

[9] = target: Dual specificity protein kinase CLK4 (Homo sapiens) (UniProt Q9HAZ1); assay: qHTS Assay for Inhibitors of CDC-like Kinase 4 (Kinase-Glo Assay) (AID 1770); details: recombinant Clk4, Kinase-Glo ATP depletion luminescence; series mostly up to 66.7 µM; also: nearly all actives have a fitted effect of over 65% in size; also: potency is read from the fitted curve at half-maximal effect
In short: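 Inhibition was judged from remaining ATP, measured by Ultra-Glo luciferase bioluminescence after Clk4 (25 nM) had acted on RS peptide at 1 uM ATP for 4.5 hours, room temperature.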

[10] = target: Dual specificity protein kinase CLK4 (Homo sapiens) (UniProt Q9HAZ1); assay: qHTS Assay for Inhibitors of CDC-like Kinase 4 (ADP-Glo Assay) (AID 1771); details: recombinant CLK4, ADP-Glo luminescence; series mostly up to 80 µM; also: nearly all actives have a fitted effect of over 70% in size; also: potency is read from the fitted curve at half-maximal effect
In short: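 Kinase reaction: Clk4 at 25 nM, RS repeat peptide substrate at 100 uM, ATP at 1 uM, 1 hr, room temperature. Product ADP detected as luciferase signal via ADP-Glo.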

[11] = target: Dual specificity protein kinase CLK4 (Homo sapiens) (UniProt Q9HAZ1); assay: qHTS Assay for Inhibitors of CDC-like Kinase 4 (ADP-FP Assay) (AID 1795); details: Transcreener ADP fluorescence polarization; series mostly up to 50 µM; also: nearly all actives have a fitted effect of over 60% in size; also: potency is read from the fitted curve at half-maximal effect
In short: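 Inhibition of ADP formation by 6.25 nM Clk4 is measured using 1 uM ATP and 100 uM RS repeat peptide over one hour. Produced ADP displaces a fluorescent tracer from antibody, lowering polarization.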

[12] = target: Ubiquitin carboxyl-terminal hydrolase 1 (Homo sapiens) (UniProt O94782); assay: Inhibitors of USP1/UAF1: Pilot qHTS (AID 504865); details: purified USP1/UAF1, Ub-rhodamine cleavage fluorescence; series mostly up to 54.9 µM;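 also: rhodamine fluorescence freed from ubiquitin-rhodamine substrate followed over time; top concentration of the series differs between compounds; % is scaled to controls: 0 for no effect and ±100 for the full control effect; nearly all actives have a fitted effect of over 35% in size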
In short: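 Kinetic fluorescence assay: 1nM USP1/UAF1, 15 min compound preincubation, then 150nM Ub-Rho; 480/540 nm.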

[13] = Primary qHTS for small molecule stabilizers of the endoplasmic reticulum resident proteome: Secreted ER Calcium Modulated Protein (SERCaMP) assay (AID 1508630); details: SH-SY5Y GLuc-SERCaMP (Gaussia luciferase released on ER calcium loss) secretion, thapsigargin, luminescence; series mostly up to 38.4 µM; also: % is scaled to controls: 0 for no effect and ±100 for the full control effect
In short: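 GLuc-SERCaMP-expressing SH-SY5Y cells, pretreated 16 h with compound, are challenged with thapsigargin to empty ER calcium stores; after 4 h, coelenterazine is added directly to the medium and luminescence is imaged.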

[14] = target: Cytochrome P450 3A4 (Homo sapiens) (UniProt P08684); assay: qHTS Assay for Inhibitors and Substrates of Cytochrome P450 3A4 (AID 884); details: recombinant CYP3A4, Luciferin-PPXE luminescence; series mostly up to 57.1 µM; also: nearly all actives have a fitted effect of over 50% in size; also: potency is read from the fitted curve at half-maximal effect
In short: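 20 nM human CYP3A4 with 25 uM Luciferin-PPXE (at KM) in 200 mM KPO4, preincubated 10 min with compound; NADPH regeneration started a 60 min RT reaction. Luciferin detected by luminescence, normalized to 57 uM ketoconazole as full inhibition.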

[15] = target: Cytochrome P450 3A4 (Homo sapiens) (UniProt P08684); assay: qHTS Assay for Activators of Cytochrome P450 3A4 (AID 885); details: recombinant CYP3A4, Luciferin-PPXE luminescence, 60 min; series mostly up to 57.1 µM; also: nearly all actives have a fitted effect of over 65% in size
In short: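 Human CYP3A4 (20 nM) with Luciferin-PPXE at 25 uM (its KM) in 200 mM KPO4; 10 min compound preincubation, then NADPH regeneration and 60 min reaction at RT. Luciferin read by luminescence; normalized to 57 uM ketoconazole full inhibition.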

[16] = target: Cytochrome P450 2C19 (Homo sapiens) (UniProt P33261); assay: qHTS Assay for Inhibitors and Substrates of Cytochrome P450 2C19 (AID 899); details: recombinant CYP2C19, luciferin-H EGE luminescence; series mostly up to 57.1 µM; also: potency is read from the fitted curve at half-maximal effect; nearly all actives have a fitted effect of over 60% in size
In short: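 Signal comes from luciferase acting on luciferin released by CYP2C19-mediated hydroxylation of Luciferin-H EGE, 10uM (KM). Assay mix: 5nM enzyme, 50mM KPO4; 60 min at 37C with NADPH regeneration. Data normalized against 57uM ketoconazole.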

[17] = NFAT Signaling Pathway (AID 444; active = well fitted curve in either direction with a large enough effect, not every such curve was filed as active;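 also: carbachol stimulus at about its EC50 of 1 µM final; % is scaled to controls: 0 for no effect and ±100 for the full control effect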); details: Jurkat NFAT-bla M1, carbachol, beta-lactamase ratio, 5 h; at 7.69 µM (top of the series) unless noted
In short: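 Jurkat cells with NFAT-driven β-lactamase reporter and co-expressed M1 receptor, stimulated with carbachol (final 1 uM, ~EC50), compound titration, 5 h at 37 °C. CCF4 loaded 1 h at RT; 460/530 nm ratio gave %activity and AC50.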

[18] = target: Cytochrome P450 2C9 (Homo sapiens) (UniProt P11712); assay: qHTS Assay for Inhibitors and Substrates of Cytochrome P450 2C9 (AID 883); details: recombinant CYP2C9, luciferin-H luminescence, 60 min; series mostly up to 57.1 µM; also: nearly all actives have a fitted effect of over 60% in size; also: potency is read from the fitted curve at half-maximal effect
In short: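 Signal: luciferase luminescence reporting luciferin produced by CYP2C9. Conditions: 10nM enzyme, Luciferin-H 100uM at KM, 25mM KPO4, 37C, 60 min NADPH-driven reaction. Reference: 57uM sulphaphenazole as 100% inhibition.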

[19] = target: Cytochrome P450 2D6 (Homo sapiens) (UniProt P10635); assay: qHTS Assay for Inhibitors and Substrates of Cytochrome P450 2D6 (AID 891); details: recombinant CYP2D6, luciferin-ME EGE luminescence; series mostly up to 57.1 µM; also: nearly all actives have a fitted effect of over 60% in size; also: potency is read from the fitted curve at half-maximal effect
In short: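 Human CYP2D6 (5 nM) with 30 uM Luciferin-ME EGE (at Km) in 100 mM KPO4, compound preincubated 10 min, then NADPH regeneration system for 60 min at room temperature. Luciferin read by luminescence; normalized to 1.43 uM quinidine.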

[20] = AP1 Signaling Pathway (AID 357; active = well fitted curve in either direction with a large enough effect, not every such curve was filed as active); details: ME-180 (cervical carcinoma) AP-1-bla reporter, EGF-induced, beta-lactamase ratio, 5 h; at 7.69 µM (top of the series) unless noted
In short: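 In this screen, ME-180 cells in Opti-MEM with 0.5% dialyzed FBS received EC50 EGF and compound titrations for 5 h. AP-1 reporter beta-lactamase was detected via CCF4 ratio, giving AC50 for positive and negative modulators.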

Sequence of Ubiquitin carboxyl-terminal hydrolase 1 (Homo sapiens) (O94782 whole entry, looked up): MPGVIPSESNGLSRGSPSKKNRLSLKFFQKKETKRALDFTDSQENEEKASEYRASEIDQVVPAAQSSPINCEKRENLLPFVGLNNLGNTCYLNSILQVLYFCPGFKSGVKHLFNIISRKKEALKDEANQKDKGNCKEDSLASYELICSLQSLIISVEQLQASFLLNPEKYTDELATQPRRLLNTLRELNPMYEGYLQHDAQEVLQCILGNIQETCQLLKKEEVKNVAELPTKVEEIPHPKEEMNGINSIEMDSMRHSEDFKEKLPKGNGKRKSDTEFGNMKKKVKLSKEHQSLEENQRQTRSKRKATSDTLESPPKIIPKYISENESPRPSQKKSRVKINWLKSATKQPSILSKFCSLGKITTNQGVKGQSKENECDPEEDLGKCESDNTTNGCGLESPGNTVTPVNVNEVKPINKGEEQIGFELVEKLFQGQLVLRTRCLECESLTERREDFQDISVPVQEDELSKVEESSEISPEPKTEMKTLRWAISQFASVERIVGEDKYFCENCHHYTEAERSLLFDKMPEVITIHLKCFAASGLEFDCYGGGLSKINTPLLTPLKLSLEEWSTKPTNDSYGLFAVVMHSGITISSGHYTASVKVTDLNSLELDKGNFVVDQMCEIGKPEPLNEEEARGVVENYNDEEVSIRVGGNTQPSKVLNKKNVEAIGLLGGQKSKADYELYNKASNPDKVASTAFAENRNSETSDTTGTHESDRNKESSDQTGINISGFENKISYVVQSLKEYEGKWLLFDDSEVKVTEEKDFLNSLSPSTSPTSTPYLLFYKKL
Sequence of Cytochrome P450 3A4 (Homo sapiens) (P08684 whole entry, looked up): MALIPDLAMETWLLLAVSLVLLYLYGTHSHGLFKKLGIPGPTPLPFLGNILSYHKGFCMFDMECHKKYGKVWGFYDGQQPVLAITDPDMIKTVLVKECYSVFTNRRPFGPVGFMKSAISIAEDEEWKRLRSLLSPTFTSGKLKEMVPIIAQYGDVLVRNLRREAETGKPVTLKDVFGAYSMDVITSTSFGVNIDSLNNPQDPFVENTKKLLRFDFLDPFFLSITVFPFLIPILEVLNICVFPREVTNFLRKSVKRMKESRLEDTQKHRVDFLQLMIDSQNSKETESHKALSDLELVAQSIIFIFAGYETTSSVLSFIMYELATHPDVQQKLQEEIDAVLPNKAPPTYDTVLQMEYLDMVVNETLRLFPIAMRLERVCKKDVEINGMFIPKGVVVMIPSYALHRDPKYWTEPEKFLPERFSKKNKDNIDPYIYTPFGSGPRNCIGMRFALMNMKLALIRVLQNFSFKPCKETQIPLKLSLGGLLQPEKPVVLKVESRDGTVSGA
Sequence of Cytochrome P450 1A2 (Homo sapiens) (P05177 whole entry, looked up): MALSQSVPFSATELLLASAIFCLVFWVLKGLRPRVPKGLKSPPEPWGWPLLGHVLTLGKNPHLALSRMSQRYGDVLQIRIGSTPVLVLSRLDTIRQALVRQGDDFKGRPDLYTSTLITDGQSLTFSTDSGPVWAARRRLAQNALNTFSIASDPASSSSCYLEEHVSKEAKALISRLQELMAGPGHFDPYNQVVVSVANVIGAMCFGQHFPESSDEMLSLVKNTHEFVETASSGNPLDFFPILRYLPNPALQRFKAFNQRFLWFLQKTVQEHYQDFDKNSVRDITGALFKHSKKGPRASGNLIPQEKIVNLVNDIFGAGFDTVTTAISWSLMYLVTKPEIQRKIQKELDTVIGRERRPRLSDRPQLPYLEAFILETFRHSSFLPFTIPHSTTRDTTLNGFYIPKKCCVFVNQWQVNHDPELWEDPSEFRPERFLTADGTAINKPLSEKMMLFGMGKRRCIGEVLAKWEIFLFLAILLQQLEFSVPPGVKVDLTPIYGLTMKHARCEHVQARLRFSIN
Sequence of Glucocorticoid receptor (Homo sapiens) (P04150 whole entry, looked up, the tested form may be a part): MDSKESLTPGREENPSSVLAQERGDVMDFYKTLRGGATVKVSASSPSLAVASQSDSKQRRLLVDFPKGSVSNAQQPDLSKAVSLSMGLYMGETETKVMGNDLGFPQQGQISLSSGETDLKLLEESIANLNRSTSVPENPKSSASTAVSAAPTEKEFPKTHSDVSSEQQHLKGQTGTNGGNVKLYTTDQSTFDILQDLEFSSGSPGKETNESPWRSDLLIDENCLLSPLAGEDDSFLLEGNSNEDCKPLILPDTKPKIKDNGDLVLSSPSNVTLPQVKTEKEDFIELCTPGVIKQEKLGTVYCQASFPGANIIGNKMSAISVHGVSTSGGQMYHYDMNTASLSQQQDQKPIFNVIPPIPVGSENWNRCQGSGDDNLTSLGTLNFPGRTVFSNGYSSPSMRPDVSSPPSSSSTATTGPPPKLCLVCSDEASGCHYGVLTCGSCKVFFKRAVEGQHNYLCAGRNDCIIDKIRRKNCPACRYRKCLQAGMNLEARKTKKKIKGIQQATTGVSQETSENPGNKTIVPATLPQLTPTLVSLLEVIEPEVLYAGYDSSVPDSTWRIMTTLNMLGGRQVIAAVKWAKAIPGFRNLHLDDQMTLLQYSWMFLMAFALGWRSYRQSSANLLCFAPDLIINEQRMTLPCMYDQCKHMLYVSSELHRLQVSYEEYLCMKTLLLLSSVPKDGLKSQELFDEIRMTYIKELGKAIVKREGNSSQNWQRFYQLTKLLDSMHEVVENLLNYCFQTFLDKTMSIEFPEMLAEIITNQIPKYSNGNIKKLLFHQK
Sequence of 3',5'-cyclic-AMP phosphodiesterase 4B (Homo sapiens) (Q07343 whole entry, looked up): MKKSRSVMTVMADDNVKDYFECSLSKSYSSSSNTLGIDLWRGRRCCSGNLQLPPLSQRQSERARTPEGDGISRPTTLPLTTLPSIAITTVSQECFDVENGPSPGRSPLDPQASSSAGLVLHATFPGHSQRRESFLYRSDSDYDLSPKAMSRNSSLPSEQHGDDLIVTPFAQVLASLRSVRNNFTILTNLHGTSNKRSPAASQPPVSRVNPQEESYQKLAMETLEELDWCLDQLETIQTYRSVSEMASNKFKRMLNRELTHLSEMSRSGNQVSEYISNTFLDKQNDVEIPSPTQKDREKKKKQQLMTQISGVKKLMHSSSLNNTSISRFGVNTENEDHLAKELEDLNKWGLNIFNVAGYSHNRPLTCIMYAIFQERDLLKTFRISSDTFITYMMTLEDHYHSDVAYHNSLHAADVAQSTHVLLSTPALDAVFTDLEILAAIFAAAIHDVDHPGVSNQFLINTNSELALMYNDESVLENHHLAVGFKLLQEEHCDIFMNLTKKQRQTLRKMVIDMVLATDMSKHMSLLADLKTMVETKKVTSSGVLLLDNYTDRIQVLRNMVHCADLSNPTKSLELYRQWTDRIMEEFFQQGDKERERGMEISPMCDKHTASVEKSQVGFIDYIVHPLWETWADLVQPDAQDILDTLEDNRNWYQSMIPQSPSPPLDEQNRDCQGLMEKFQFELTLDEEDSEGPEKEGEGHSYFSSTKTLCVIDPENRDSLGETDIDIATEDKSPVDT
Sequence of Dual specificity protein kinase CLK4 (Homo sapiens) (Q9HAZ1 whole entry, looked up): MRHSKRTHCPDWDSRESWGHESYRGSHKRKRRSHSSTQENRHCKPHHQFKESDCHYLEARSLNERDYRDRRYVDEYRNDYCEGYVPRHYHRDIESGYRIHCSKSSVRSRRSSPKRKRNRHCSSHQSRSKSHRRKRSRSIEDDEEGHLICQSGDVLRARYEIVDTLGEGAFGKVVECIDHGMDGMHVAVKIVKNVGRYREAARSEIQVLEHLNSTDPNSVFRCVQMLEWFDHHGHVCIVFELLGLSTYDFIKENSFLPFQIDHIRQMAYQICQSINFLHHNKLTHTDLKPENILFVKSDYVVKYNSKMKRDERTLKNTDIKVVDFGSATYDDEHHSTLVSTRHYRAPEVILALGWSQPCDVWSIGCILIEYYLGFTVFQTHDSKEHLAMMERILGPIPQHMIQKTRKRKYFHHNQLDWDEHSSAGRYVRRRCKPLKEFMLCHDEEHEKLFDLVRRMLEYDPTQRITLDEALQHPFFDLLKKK
Sequence of Lysosomal acid glucosylceramidase (Homo sapiens) (P04062 whole entry, looked up): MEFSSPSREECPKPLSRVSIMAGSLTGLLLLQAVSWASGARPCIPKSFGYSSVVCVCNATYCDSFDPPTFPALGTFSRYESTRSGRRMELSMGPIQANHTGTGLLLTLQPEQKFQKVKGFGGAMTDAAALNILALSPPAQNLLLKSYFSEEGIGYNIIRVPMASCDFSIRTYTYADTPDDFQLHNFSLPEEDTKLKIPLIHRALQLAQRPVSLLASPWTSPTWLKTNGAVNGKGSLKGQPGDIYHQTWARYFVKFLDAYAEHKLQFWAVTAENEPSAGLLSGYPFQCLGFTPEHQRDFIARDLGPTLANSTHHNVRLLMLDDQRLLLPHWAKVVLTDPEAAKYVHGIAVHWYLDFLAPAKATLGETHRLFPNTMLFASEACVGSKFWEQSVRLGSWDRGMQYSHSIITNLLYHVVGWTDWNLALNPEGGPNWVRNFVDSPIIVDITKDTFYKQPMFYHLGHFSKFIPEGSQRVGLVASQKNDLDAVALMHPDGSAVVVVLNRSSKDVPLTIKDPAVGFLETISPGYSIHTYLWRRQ
Sequence of Cytochrome P450 2C9 (Homo sapiens) (P11712 whole entry, looked up): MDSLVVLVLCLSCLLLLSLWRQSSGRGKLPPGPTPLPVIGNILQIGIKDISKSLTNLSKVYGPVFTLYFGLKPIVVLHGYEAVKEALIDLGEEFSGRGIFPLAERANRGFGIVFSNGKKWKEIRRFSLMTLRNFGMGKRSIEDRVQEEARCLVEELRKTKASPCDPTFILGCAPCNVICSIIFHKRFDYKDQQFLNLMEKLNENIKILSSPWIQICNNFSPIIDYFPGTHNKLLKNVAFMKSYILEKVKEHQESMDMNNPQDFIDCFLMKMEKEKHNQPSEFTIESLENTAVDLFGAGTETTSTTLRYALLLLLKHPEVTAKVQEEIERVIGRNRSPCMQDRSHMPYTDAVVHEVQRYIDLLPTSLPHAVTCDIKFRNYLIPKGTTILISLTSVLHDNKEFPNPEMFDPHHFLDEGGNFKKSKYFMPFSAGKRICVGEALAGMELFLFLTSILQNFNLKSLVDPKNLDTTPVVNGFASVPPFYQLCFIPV

Row | Structure (SMILES) | Potency [1] | Potency [2] | activity, negative = inhibition [3] | Potency [4] | Potency [5] | Potency [6] | Potency [7] | Potency [8] | Potency [9] | Potency [10] | Potency [11] | Potency [12] | outcome [13] | Potency [14] | Potency [15] | Potency [16] | activity change, negative = inhibition [17] | Potency [18] | Potency [19] | activity change, negative = inhibition [20]
1 | O=c1c(-c2ccc(F)cc2)nc2cnc(N3CCOCC3)nc2n1Cc1ccc(F)cc1 | > 11.4 µM | 20 µM (active) | 105% [activator] (active) | > 9.22 µM | > 46 µM | inactive | inactive | 0.398 µM (active) | inactive | inactive | inactive | inactive | inactive | – | – | – | – | – | – | –
2 | Cc1cccc(CNc2ccnc(-c3cccc(C#N)c3)n2)c1 | > 11.4 µM | 0.398 µM (active) | – | > 46 µM | > 46 µM | – | inactive | – | 11.2 µM (active) | 7.94 µM (active) | 11.2 µM (active) | inactive | inactive | 1.26 µM (active) | inactive | 2.51 µM (active) | – | – | – | –
3 | CNc1ncncc1-c1ccccc1C | > 11.4 µM | 12.6 µM (active) | 2.49% | > 46 µM | > 46 µM | inactive | inactive | – | inactive | inactive | inactive | inactive | inactive | 0.631 µM (active) | inactive | – | 9.64% | – | – | –
4 | O=c1c(-c2ccc(Cl)cc2)nc2cnc(N3CCOCC3)nc2n1Cc1ccc(F)cc1 | > 11.4 µM | inactive | – | > 9.22 µM | > 46 µM | inactive | – | 3.16 µM (active) | inactive | inactive | inactive | inactive | inactive | inactive | – | – | – | inactive | inactive | –
5 | Cc1noc(C)c1-c1nc(N(C)Cc2ccco2)c2ccccc2n1 | > 11.4 µM | – | -25.7% | > 46 µM | > 46 µM | – | inactive | – | 28.2 µM (active) | 35.5 µM (active) | inactive | inactive | inactive | – | – | – | – | – | – | –
6 | Cc1ccccc1-c1ccc2ncnc(NCc3cccnc3)c2c1 | – | 0.251 µM (active) | -11% | > 46 µM | > 46 µM | inactive | inactive | – | 14.1 µM (active) | 11.2 µM (active) | 11.2 µM (active) | inactive | inactive | 1.58 µM (active) | inactive | – | 2.06% | 0.794 µM (active) | 2 µM (active) | -2.6%
7 | CCNc1ncc2nc(-c3ccc(F)cc3)c(=O)n(Cc3ccc(F)cc3)c2n1 | > 11.4 µM | 20 µM (active) | – | > 9.22 µM | > 46 µM | inactive | inactive | 1.58 µM (active) | inactive | inactive | inactive | – | inactive | – | – | – | – | – | – | –
